# Assay results from PubChem BioAssay AID463173 (ICCB-Longwood Screening Facility, Harvard Medical School, 2010).
# Screen size: about 52,000 compounds; about 1,700 (3.3%) were called active. The sample as a whole holds a higher share of actives than the screen did. Unmarked numbers belong to inactive results. Rule as the data show it: active = survival mostly below about 52% (no sharp cut-off); inactive = mostly above about 56%.
# Test system: Wild type
# Test: S. aureus survival, RN4220 and DeltatarO strains – OD600, teichoic acid synthesis inhibitors, primary screen (AID 463173)
# Conditions: S. aureus RN4220 wild type/DeltatarO growth, OD600, 18 h, stronger effect = lower value, screened at 18.75 µg/mL (by protocol)
row,Compound,survival
1,CCCCCn1c(-c2cccc(C)c2)nc2ccccc21,11% (active)
2,O=C(CCC(=O)N1CC2CCCN2c2ccccc21)NCc1ccccc1 (centres undefined),88%
3,COc1ccc(CNC(=O)c2cc3c(=O)n(Cc4ccco4)ccc3nc2C)cc1,74%
4,CCOc1cc(Br)c(C2C(C(=O)OC)=C(C)NC3=C2C(=O)c2ccccc23)cc1OCC (centres undefined),96%
5,Cc1nc2nc(SCC(=O)NCCc3ccc(Cl)cc3)nn2c(C)c1Cc1ccccc1,56%
6,CCCCNc1nc2ccccc2c2nc(-c3ccccc3)nn12,-1% (active)
7,COc1cccc(-n2c(=O)c3c(C)c(C(=O)N(C)C)sc3n(Cc3ccc(F)cc3Cl)c2=O)c1,83%
8,Cc1ccc(-c2nc(C)c(CCNS(=O)(=O)c3ccc(F)c(C(F)(F)F)c3)s2)cc1,-6% (active)
9,O=C(NCc1ccccn1)c1cc2n(n1)C(C(F)(F)F)CC(c1ccco1)N2 (centres undefined),108%
10,Nc1ccc2nc(CCc3ccccc3)[nH]c2c1,106%
11,COc1cc2c(cc1OC)n(CC(=O)c1cccc(Cl)c1)c(=O)n1nc(CCn3nc(C)cc3C)nc21,74%
12,COc1ccccc1N1CCN(C(=O)C2CCN(S(=O)(=O)Cc3ccccc3)CC2)CC1,84%
13,CCSc1oc(-c2ccc(F)cc2)nc1S(=O)(=O)c1ccc(C)cc1,41%
14,O=C(CN1C(=O)CSC1=O)NC1CCCCC1,104%
15,COc1ccc(-c2nnc(SCC(=O)Oc3c(C)cccc3C)o2)cc1OC,117%
16,CCn1c(=O)cc(OCC(=O)N(C)c2cc(Cl)ccc2C)c2ccccc21,62%
17,CC1CCN(CC(=O)N2CCN(c3ccccc3)CC2)CC1,106%
18,CC1CCN(C(=O)Cn2cc(SCC(=O)NCc3ccc(F)cc3)c3ccccc32)CC1,89%
19,COc1ccc(-n2ccnc(NCCc3ccc(Cl)cc3)c2=O)cc1OC,47%
20,Cc1cccc(-c2nc(SCCCOc3ccccc3Cl)n3[nH]c(=O)cc3n2)c1,65%
21,O=C(CN1CCCC1)Nc1nc(-c2ccc3c(c2)CCN3C(=O)C2CC2)cs1,116%
22,COC(=O)c1sc(NC(=O)/C=C/c2ccc(OC)c(OC)c2)c(C(=O)OC)c1C,55%

row,Compound,survival
1,Cc1ccccc1Nc1nc(N)c(C(=O)c2ccccc2Cl)s1,101%
2,CC(C)(C)C1CCc2c(sc(NC(=O)c3ccccc3F)c2C(=O)N2CCCCC2)C1 (centres undefined),-3% (active)
3,O=C(CSc1nc2nccnc2c(=O)n1CCc1c[nH]c2ccccc12)Nc1ccc(F)cc1,42%
4,COc1ccc(-c2cnc(NCc3ccc(C)cc3)n2C)cc1,108%
5,COC(=O)c1cc2oc(C)cc2n1Cc1c(C)cc(C)cc1C,33%
6,COc1ccc(CNC(=O)c2cccc(NC(=O)N3CCSc4ncccc43)c2)cc1,67%
7,CN(C)c1ccc(C2CC(c3c(O)n(C4CCCCC4)c(=O)[nH]c3=O)=Nc3ccccc3S2)cc1 (centres undefined),85%
8,Oc1ccc(Nc2nc(-c3ccc(Cl)cc3)nc3ccccc23)cc1,3% (active)
9,N#Cc1c(-n2ncnc2-c2ccccc2Cl)sc2c1CCCCC2,38%
10,CCc1nnc(SCc2ccc(F)cc2Cl)c2cc3sc(C)cc3n12,96%
11,CCOc1ccc(-c2ncnn2-c2sc3c(c2C#N)CCCCC3)cc1,3% (active)
12,COc1ccccc1NC(=O)C1=C(C)Nc2ncnn2C1c1cccn1C (centres undefined),0% (active)
13,Cc1ccc(S(=O)(=O)c2nc(-c3ccccc3Cl)oc2N2CCCCCC2)cc1,20%
14,Cc1ccc(CN2C(=O)CN(C3CCC(C)CC3)C(=O)C2c2ccc(F)cc2)cc1 (centres undefined),119%
15,O=C(c1ccc2c(c1)N(Cc1cccc(Cl)c1)C(=O)c1ccccc1S2(=O)=O)N1CCc2ccccc21,-3% (active)
16,CN(C(=O)C1=CC(c2ccc3c(c2)OCO3)=NS(=O)(=O)N1C)c1ccccc1,89%
17,Cc1ccnc(NCc2cccc3ccccc23)c1,115%
18,COCCn1ccc2c(OCC(=O)Nc3cccc(OC)c3)cccc2c1=O,90%
19,COc1ccccc1CCNC(=O)c1ccc2c(c1)c(C)c(C)n2Cc1ccc(Cl)cc1,77%
20,CCCCn1cc(S(=O)(=O)c2cc(C)ccc2C)c(=O)c2cc(F)c(F)cc21,83%
21,O=C1c2[nH]nc(-c3ccccc3O)c2C(c2ccccc2F)N1Cc1cccnc1 (centres undefined),94%
22,CCCc1cnc2c(c1SCC(=O)NCc1ccc(C)cc1)c(=O)n(C)c(=O)n2C,-6% (active)

row,Compound,survival
1,O=C(CSc1nc(-c2cccs2)nc2cc(=O)[nH]n12)Nc1cccc(C(F)(F)F)c1,128%
2,CCCOC(=O)c1cccc(Nc2nc(C(=O)OCC)nc3ccccc23)c1,44%
3,CC(C)(C)OC(=O)N1CCC(c2c(C(=O)NCc3cccs3)cnn2-c2ccc(F)cc2F)CC1,81%
4,CN(C)C(=O)c1ccc(S(=O)(=O)NCc2ccc(Cl)cc2)s1,123%
5,COc1ccccc1Cc1nc2ccccc2nc1SCC(=O)Nc1cc(Cl)ccc1OC,89%
6,COc1ccccc1-c1nnc(SCC(=O)c2ccc(Cl)cc2)n1-c1ccccc1,0% (active)
7,Cc1ccc(Nc2c(-c3ccc(O)cc3)nc3cccc(C)n23)cc1,91%
8,O=C(C1CCN(S(=O)(=O)c2cccs2)CC1)N1CCN(c2ccccc2F)CC1,142%
9,COC(=O)c1ccccc1NC(=O)CSc1nc(-c2ccccc2)cc(C(F)(F)F)n1,19% (active)
10,Cc1nc2ccc(S(=O)(=O)NC(C(=O)NCc3ccccc3Cl)C(C)C)cc2s1 (centres undefined),85%
11,Cc1nc(-c2ccccc2)sc1-c1ccc(SCC(=O)Nc2ccccc2)nn1,41%
12,CCOC(=O)Cc1c(C)nc2c(-c3ccc(Cl)cc3)c(C(F)(F)F)nn2c1C,49%
13,O=c1cc2nc(-c3ccccc3F)nc(SCc3ccc(Br)cc3)n2[nH]1,-2% (active)
14,Cc1nn(-c2ccccc2)c(OC(=O)C(C)(C)C)c1Sc1ccccc1,51%
15,CCOC(=O)c1cnc2c(CC)cccc2c1NCCO,116%
16,O=C(CSc1nnc(-c2ccncc2)n1-c1ccccc1)Nc1ccc(F)cc1,72%
17,CCOC(=O)C1CCCN(C(=O)c2nn(-c3ccc(OC)cc3)c(=O)c3c2c2ccccc2n3C)C1 (centres undefined),125%
18,COc1ccc(C2c3c(-c4ccccc4O)n[nH]c3C(=O)N2Cc2ccco2)cc1 (centres undefined),10% (active)
19,CCOC(=O)c1cnc2c(C)cc(C)cc2c1Nc1ccc(N2CCOCC2)cc1,15%
20,O=C1N(Cc2ccccc2Cl)c2ccccc2C1(O)c1c[nH]c2ccccc12 (centres undefined),84%
